# Bioassay records (PubChem)
# FBW7 activator: FBW7 E3 ligase activators, primary screen, biochemical, AlphaScreen, human. F-box/WD repeat-containing protein 7 (Homo sapiens), Q969H0. AlphaScreen FBW7–phospho-cyclin E peptide binding, activator screen. normalized activity (activation), % at 26.1 µM. 650,000 tested, 0.13% active. AID 1259310, 2017; in the data active means normalized activity above about 1.9%;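 further: purified mutant Fbw7 with reduced substrate affinity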
# MITF inh: MITF inhibitors, primary screen, biochemical, AlphaScreen, human; Microphthalmia-associated transcription factor (Homo sapiens), O75030; AlphaScreen MITF homodimerization, bead proximity signal; 650,000 tested, 0.91% active; inhibition, % at 2.6 µM; in the data active means inhibition above about 50%;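 further: 0% = vehicle wells with protein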
# Target sequence (O75030 whole entry, looked up): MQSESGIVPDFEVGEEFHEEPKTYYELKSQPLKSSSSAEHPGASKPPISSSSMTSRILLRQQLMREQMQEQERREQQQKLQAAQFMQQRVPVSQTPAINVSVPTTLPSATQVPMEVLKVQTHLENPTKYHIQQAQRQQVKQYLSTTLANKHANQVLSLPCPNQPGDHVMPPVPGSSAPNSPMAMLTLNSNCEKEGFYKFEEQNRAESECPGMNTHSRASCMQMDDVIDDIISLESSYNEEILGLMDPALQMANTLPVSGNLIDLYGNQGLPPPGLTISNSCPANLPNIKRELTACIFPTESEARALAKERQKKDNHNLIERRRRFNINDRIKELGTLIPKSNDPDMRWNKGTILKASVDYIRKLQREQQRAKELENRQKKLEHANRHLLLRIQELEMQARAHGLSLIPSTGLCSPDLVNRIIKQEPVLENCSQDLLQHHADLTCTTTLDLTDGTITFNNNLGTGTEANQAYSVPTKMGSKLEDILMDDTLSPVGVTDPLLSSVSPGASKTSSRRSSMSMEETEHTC
# GPR151 activ: activators of human GPR151, primary screen, cell-based, PathHunter beta-arrestin, luminescence; PathHunter beta-arrestin GPR151 cells; activation, % at 11.2 µM; 650,000 tested, 1% active; AID 1508602, 2020; in the data active means activation above about 4.9%;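 further: 0% = median of compound wells and 100% = cells with positive control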
# TEAD-YAP block: TEAD-YAP interaction inhibition, primary screen, TEAD-YAP interaction inhibitor project, luminescence, HEK-TIYL cells. TEAD-Gal4/YAP UAS-luciferase luminescence. inhibition, % at 9.12 µM. 640,000 tested, 1.4% active. AID 1259422, 2018; in the data active means inhibition above about 32%;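 further: 0% = median of test compound wells and 100% = reference inhibitor wells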
# GPR151 conf act: GPR151 activators, triplicate retest, confirmation, cell-based, PathHunter beta-arrestin, luminescence. GPR151 PathHunter beta-arrestin cells, 90 min; % of EA-reagent control over plate median. 6,700 tested, under 10 active. activation, % at 11.2 µM. AID 1508609, 2020. shares compounds with GPR151 activ;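 active means mean percent activation across replicates above the confirmation screen cutoff of 4.91%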
# GPR119 ag: GPR119 activators in beta-arrestin cells, counter-screen for GPR151 activator project, cell-based, PathHunter beta-arrestin, luminescence, triplicate; shares compounds with GPR151 activ; 90 min; 0 = compound-well median, 100 = enzyme-acceptor control; activation, % at 11.2 µM; 6,700 tested, 0.3% active;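 active means mean percent activation in the counterscreen above 29.09%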;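 further: counterscreen on off-target GPR119 to flag nonselective hits from the GPR151 activator screen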
# * marks the source's active call; other numbers are inactive results; . = no result shown; ! = not active in a repeat. The list is not random: actives were taken first. Their share in the collection is about 3.4%.
SMILES,FBW7 activator,MITF inh,GPR151 activ,TEAD-YAP block,GPR151 conf act,GPR119 ag
C/C(N)=C(/C#N)C(=O)COC(=O)c1ccc(COc2ccc3c(C)cc(=O)oc3c2)cc1,0,7,5.3*,6,0,0
COc1ccc(/C=N/n2c(SC)nnc(C(C)(C)C)c2=O)cc1OC,0,5,6.2*,-1,0,5
COc1cccc2c1CC(C(=O)Nc1ccc(-c3cn[nH]c3C)cc1OCCN(C)C)CO2 (stereo not drawn),0,10,6.8*,7,0,-2
CCOC(=O)c1ccc(NC(=S)NNC(=O)Cc2cccn2C)cc1,0,10,10*,3,1,7
Cn1ccnc1SCc1cc(=O)c(OC(=O)c2cc(Br)ccc2Cl)co1,0,11,2,-3,.,.
O=[N+]([O-])c1ccccc1Sc1cc2c(N3CCCC3)ncnc2s1,0,5,-1,5,.,.
C#CCOc1ccc(Cl)cc1C1C2=C(CC(C)(C)CC2=O)N(C)C2=C1C(=O)CC(C)(C)C2,0,3,5.1*,2,1,10
CCn1cc(CN2CCC(n3nccc3NC(=O)c3ccc(OC)cc3)CC2)cn1,0,6,5.2*,9,-1,-20
Nc1c[n+]2c(n1-c1ccc(Br)cc1)CCCCC2,0,1,1,3,.,.
CCOCC(=O)Nc1cc([N+](=O)[O-])ccc1C,0,-8,6.2*,1,0,-5
Cc1ccc(C(=O)Nc2ccc(C(=O)CN3C(=O)CSC3=O)cc2)cc1,0,24,5.8*,-2,-1,-4
O=C(Nc1nc2ccc3ccccc3c2s1)C1CC1,0,7,2,16,.,.
CCS(=O)(=O)N1CCN=C1SCc1cccc([N+](=O)[O-])c1,0,34,0,6,.,.
COc1cccc(CN2C[C@@H]3C[C@@H](c4ccc(SC)cc4)N4CCC[C@@]34C2=O)c1,0,6,-2,1,.,.
O=C(Cn1c(-c2cccnc2)nc2ccccc21)NCc1ccccc1Cl,0,7,5.6*,-8,0,2
COc1ccc(C2C3C(C)=NN=C3CC(C)(O)C2C(C)=O)cc1 (stereo not drawn),0,13,6.6*,-1,2,11
O=C(Nc1nc(-c2ccncc2)cs1)c1ccc(S(=O)(=O)N2CCCCC2)cc1,0,5,0,-2,.,.
O=C(N/N=C\c1ccc(F)cc1)c1ccccn1,0,8,-4,-8,.,.
O=C(NC1CCCCC1)Oc1cc(Cl)c2oc(=O)sc2c1Cl,0,-2,-2,15,.,.
COc1ccccc1N1CCN(Cc2ccc(OC)c(OC)c2OC)CC1,0,28,0,4,.,.
O=C(CN1C(=O)[C@H]2CCCN2C(=O)c2ccccc21)Nc1cccc2ccccc12,0,-12,6.8*,-2,1,1
CC(=O)n1nc(NCc2ccccc2)nc1NCc1ccccc1,0,-6,0,-1,.,.
CCOC(=O)C(CC1=CNC2C=CC=CC12)NC(=O)CN1C(=O)c2ccccc2C1=O (stereo not drawn),0,-6,7.7*,-6,0,11
COc1ccc(CN2CCCN(C)CC2)c(OC)c1,0,28,3,7,.,.
OCCCNc1ncnc2sccc12,0,-4,3,5,.,.
SMILES,FBW7 activator,MITF inh,GPR151 activ,TEAD-YAP block,GPR151 conf act,GPR119 ag
CC(=O)N1CCc2c(sc(NC(=O)Cc3ccccc3)c2C(N)=O)C1,0,3,5.3*,1,0,0
Cc1cccc(Cn2c(SCC(C)C)nc3c2c(=O)[nH]c(=O)n3C)c1,1,19,5.2*,2,0,1
c1cnc(Nc2nc(Nc3ccc4c(c3)OCO4)c3ncn(-c4ccsc4)c3n2)cn1,0,6,-1,-28,.,.
Nc1ncc(Br)cc1S(=O)(=O)NC1CCCCCCC1,0,6,7.3*,-2,0,-8
N#CC1=C(SCC(=O)Nc2cccc(Br)c2)NC(=O)CC1c1cccs1 (stereo not drawn),0,-16,0,-4,.,.
COc1ccc(C(=O)NC(=S)N2CCN(Cc3ccccc3)CC2)cc1OC,0,18,-1,-2,.,.
COC(=O)c1cccc(NC(=O)CN2C(=O)c3ccc([N+](=O)[O-])cc3C2=O)c1C,1,-10,5.1*,-3,1,10
CCOCCCNC(=O)CN1CC(=O)N2CCCC2C1=O (stereo not drawn),1,13,-3,1,.,.
O=C(COc1ccccc1)NCCN1CCN(c2nc3c(F)cc(F)cc3s2)CC1,0,4,0,-6,.,.
Cn1ccc2cc(-c3cc(NCCCN4CCCC4=O)ncn3)ccc21,0,-17,11*,1,0,1
CN1CCCC(n2nc(Cc3ccc(Cl)cc3)c3ccccc3c2=O)CC1 (stereo not drawn),0,-20,5.4*!,3,2,28
O=C(/C=C/c1cccc2ccccc12)NCc1ccccc1,0,15,5.0*,-7,-1,-8
COc1ccc(OC)c(NC(=O)COc2ccc(Br)cc2C(C)(C)C)c1,0,-2,5.9*,9,1,15
Cc1cccc(OCC(=O)Nc2cccc(O)c2)c1,0,-10,5.9*,-18,0,-9
O=C1C[C@@H](c2ccccc2)Oc2cc(O)cc(O)c21,0,-13,-3,-21,.,.
O=C(O)CCN1C(=O)c2cccc([N+](=O)[O-])c2C1=O,1,-4,1,-4,.,.
Cc1ccc2nc(SCC(=O)NCC3CCC4(CCN(C(=O)C5CC5)CC4)O3)[nH]c2c1 (stereo not drawn),0,-7,1,0,.,.
Cc1nc(CN(C)Cc2ccc(C(=O)NCc3ccccc3Cl)c(=O)[nH]2)cs1,0,4,5.2*,-15,0,3
Cc1cc(C(C)(C)C)cc(S(=O)(=O)Nc2ccc3c(c2)C(=O)NC3=O)c1C,0,-13,6.2*,-11,0,-6
CCCN=C(CC)C1=C(O)CC(C)(C)CC1=O,0,-15,5.4*,-3,-1,-3
CCN1CCN(C2=NC(=O)/C(=C\c3ccc(C)o3)S2)CC1,0,6,-1,3,.,.
CC1CCCCN1c1ncccc1C(=O)N1CCCC1 (stereo not drawn),0,10,-1,3,.,.
CCOC(=O)C1=C(C)NC2=C(C(=O)C(C(=O)OCC)C(c3ccccc3OC)C2)C1c1ccc(OCc2ccccc2)c(OC)c1 (stereo not drawn),0,5,8.7*,0,0,-4
